Compounds without any hit were thinned out: in the full panel of roughly 83,000, 20% have a hit.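 Each cell line was grown in a 96-well plate and treated with one concentration of compound for 48 hours. Values below 10 were considered active.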 Active and inactive are the calls of the source.
The molecules below were run on OVCAR-5 ovarian (assay: NCI-60 one-dose screen, 48 h (100 = growth as untreated, 0 = no growth, -100 = all killed)). Conditions: 10 µM unless noted.
For `Cc1cc(S(=O)(=O)/N=C(\N)n2nc(C)c(C)c2C)c(SCc2ccccc2)cc1Cl`, the growth was 90% (inactive). For `CS(=O)(=O)Nc1cncc(-c2ccc3ncnc(Nc4cncc(Cl)c4)c3c2)c1`, the growth was 74.3% (inactive). With `CC(C)(Sc1cc(C(C)(C)C)c(OC(=O)CCCC(=O)O)c(C(C)(C)C)c1)Sc1cc(C(C)(C)C)c(OC(=O)CCCC(=O)O)c(C(C)(C)C)c1` the growth was 76.2% (inactive). `COc1cc2c(c(OC)c1OC)CCC(c1cccc(NC(=O)c3ccc(Br)cc3)c1)O2` (stereo not given) was tested, and the growth was 93.3% (inactive). For `COc1ccc(CNc2c3ccccc3nc3ccccc23)cc1`, the growth was 46.4% (inactive). In the case of `N#CSc1c[nH]c2cccc(/C=C/C(=O)/C=C(/C=C/c3cccc4[nH]cc(SC#N)c34)OB(F)F)c12`, the growth is reported as -10.8% (active). In the case of `CC1=NC2=Nn3c(c4cnn(-c5ccccc5)c4n/c3=N\N)NN2C(c2ccccc2)=C1`, the growth is reported as 90% (inactive). In the case of `COc1ccc(\C=N/N=C(N)/C(N)=N\N=C/c2ccc(OC)cc2)cc1`, the growth is reported as 107% (inactive). With `NC(=O)c1cccc(-n2ccc3cc(NC(=O)c4ccc(N5CCOCC5)c(C(F)(F)F)c4)ccc32)n1` the growth was 70.1% (inactive). With `COc1ccc(-c2nc3cc(C(=O)NCc4ccccc4)ccc3n2C2CCCCC2)cc1` the growth was 84.9% (inactive). In the case of `CN(C)CC(C)(C)C(=O)/C=C/c1ccccc1`, the growth is reported as -12% [25 µM] (active). For `C=CCn1c(SCC(=O)Nc2ccc(C(=O)/C=C/c3ccc(Cl)cc3)cc2)nnc1-c1ccc(Br)cc1`, the growth was 98% (inactive). For `Cc1cn(-c2cc(NC(=O)c3cccc(C#Cc4cccc5[nH]nc(N)c45)c3)cc(C(F)(F)F)c2)cn1`, the growth was 28.8% (inactive). With `Oc1c(I)cc(I)cc1CNCCN(Cc1ccccn1)Cc1ccccn1` the growth was -24.3% (active). `C=CC[Se]C(=O)Cc1c(C)n(C(=O)c2ccc(Cl)cc2)c2ccc(OC)cc12` was tested, and the growth was -44.7% (active). In the case of `CCC(=C(c1ccc(OCCN2CCCCC2)cc1)c1ccc(OCCN2CCCCC2)cc1)c1ccc(Cl)cc1`, the growth is reported as -95.4% (active). For `Cc1ccc(/C=C2\COc3ccc(O)cc3C2=O)cc1`, the growth was 102% (inactive). In the case of `COc1cc2nc3cc([N+](=O)[O-])ccc3c(NCCNCC(C)O)c2cc1OC` (stereo not given), the growth is reported as 5.11% (active). For `O=C(NNC(=O)c1ccc(NC(=O)c2ccccn2)cc1)Nc1ccc([N+](=O)[O-])cc1`, the growth was 92.4% (inactive). For `O=C(Nc1ccc(Oc2cccc(F)c2)c(Cl)c1)c1cccnc1`, the growth was 72.6% (inactive). `CCCc1c(OC(=O)c2ccccc2)nc2[nH]c(=O)sc2c1C` was tested, and the growth was 98.8% (inactive). In the case of `CCCCCN1C(=O)/C(=c2\sc3n(c2=O)C2C(NN=3)N(CC)C(=O)N2CC)c2ccccc21` (stereo not given), the growth is reported as -4.09% (active). For `CCOC(=O)c1cc(C)n(-c2ccc(C(=O)O)cc2)c1C`, the growth was 76.7% (inactive). With `O=C1NC(=O)C(Cc2ccc(OCc3ccc(-c4ccc(Cl)cc4Cl)cc3)cc2)S1` (stereo not given) the growth was 80.6% (inactive). With `CC/C=C\C[C@H](O)C/C=C1/C(=O)C=C[C@@H]1C/C=C\CCCC(=O)N(C)C` the growth was 19.2% (inactive). `NC(=O)CSc1oc(-c2ccccc2)nc1S(=O)(=O)c1ccc(Br)cc1` was tested, and the growth was 109% (inactive). In the case of `COc1cc(-c2nccc3[nH]c(-c4ccc5cc[nH]c5c4)nc23)cc(OC)c1OC`, the growth is reported as 41.5% (inactive). In the case of `Cc1nc2sc(C(=O)Nc3cccc(Br)c3)c(N)c2cc1C(O)c1ccccc1` (stereo not given), the growth is reported as 57% (inactive). In the case of `CC(C)c1ccc(Cc2cnc(NC(=O)c3cc(Br)cs3)s2)cc1`, the growth is reported as 53.7% (inactive). `Cc1ccc(-c2nc([P+](c3ccccc3)(c3ccccc3)c3ccccc3)c(S(=O)(=O)c3ccc(C)cc3)o2)cc1` was tested, and the growth was 25.1% (inactive). In the case of `COC(CC(F)F)c1cn(S(=O)(=O)c2ccc(C)cc2)c2ccccc12` (stereo not given), the growth is reported as 33.3% (inactive). In the case of `Cc1ccc(C[P+](c2ccccc2)(c2ccccc2)c2ccccc2)cc1`, the growth is reported as 7.45% (active). In the case of `Cn1cc(-c2nonc2-c2cn(C)c3ccccc23)c2ccccc21`, the growth is reported as 35.5% (inactive). In the case of `CC1=C2[C@@H](CC1)[C@]1(C)O[C@@](C(C)C)(C[C@H]1OC(=O)[C@H](C)O)[C@H]2OC(=O)/C=C/c1ccccc1`, the growth is reported as 97.9% (inactive). With `Cc1c(-c2ccc(O)cc2)n(Cc2ccc(OCCN3CCCCCC3)cc2)c2ccc(O)cc12` the growth was 87.9% (inactive). `CCOC(=O)C(=O)C(C(=O)OCC)c1ccccc1` (stereo not given) was tested, and the growth was 106% (inactive). In the case of `CS(=O)(=O)c1ccc(-c2cnn3ccc(-c4cccc(S(=O)(=O)C5CC5)c4)nc23)cc1`, the growth is reported as 68.7% (inactive). With `O=S(=O)(NCCNc1nccc(-c2c(-c3ccc(F)c(O)c3)nc3occn23)n1)c1ccc(Cl)cc1` the growth was 127% (inactive). `Nc1n[nH]c2cccc(C#Cc3cccc(NC(=O)c4cc(F)cc(C(F)(F)F)c4)c3)c12` was tested, and the growth was 70.8% (inactive). With `N#Cc1nc(-c2ccc(F)cc2)oc1S(=O)(=O)N1CCOCC1` the growth was 101% (inactive).

Reference: PubChem BioAssay (NCI)
